Reference: PubChem BioAssay (NCATS)
Records with an inconclusive call do not appear. Calls of active or inactive are those of the source. Calls follow the shape of the dose curve; as a rule, active = well fitted cell-killing curve with a large enough effect; inconclusive = small, poorly fitted or top-dose-only effect, or effect the other way; inactive = no such curve, though single readings can be large or run the other way.

Assay: qHTS of pediatric cancer cell lines to identify multiple opportunities for drug repurposing: Confirmatory screen for MG 63 (6-TG R) cells (AID 1347119); also: nearly all actives have a fitted effect of over 55% in size
Settings: MG-63 (6-TG resistant) osteosarcoma viability; series mostly up to 45.9 µM
Text: Drug repurposing or repositioning has been offered as a strategy for drug development in oncology programs. This approach has special potential for childhood cancers and other rare or orphan diseases, where the expected return on new drug development has been a disincentive to pharmaceuticals.
In this project we exploit the poly-pharmacology of drugs to discover new indications via phenotypic screening of a panel of 19 well-characterized cell lines derived from solid tumors seen in children and adolescents. The goal is to identify approved drugs with previously unrecognized anticancer properties that has the potential to reveal new mechanisms and biological processes involved in carcinogenesis or drug resistance. We employed a titration-based paradigm (quantitative high-throughput screening or qHTS), where all compounds were tested at multiple concentrations for their effect on cell viability. Concentration-response curves (CRCs) were derived directly from the primary screen, and both potency and efficacy values were used to identify compounds with robust bioactivity profiles. We screened the NIH Chemical Genomics Center (NCGC) Pharmaceutical Collection (NPC) and Mechanism Interrogation Plate (MIPE) small molecule collections of approved and investigational compounds against these cell lines; and measured metabolically active cells after 48 hours of compound treatment as a proxy for cell viability.
Assay Submitter: Nathalia J. Martinez, National Center for Advancing Translational Sciences, National Institutes of Health, Rockville, MD, USA; email: natalia.martinez@nih.gov
[1] Shen, M et al. Quantitative high-throughput phenotypic screening of pediatric cancer cell lines identifies multiple opportunities for drug repurposing. Oncotarget 2017 Dec 19;9(4):4758-4772. PMID 29435139.
The cells were obtained from University of North Carolina (UNC), Pediatric Preclinical Testing Program (PPT), and Coriell Institute (CI).
qHTS cell viability assay:
Cells were assayed in growth media at a density of 500-1,000 cells/well. Five microliters of cells were dispensed into 1,536-well, white, solid-bottom, TC-treated plates (Greiner Bio One) using a multidrop dispenser and incubated at 37 degrees C, 5% CO2, under a humidified atmosphere for 5 hours. Twenty-three nanoliters of compounds and controls (neutral control DMSO or positive control bortezomib at final concentration of 2.3 µM) were subsequently transferred by Kalypsys pintool. For primary screens, the MIPE collection was tested at 11-point dilutions (final concentrations range from 0.78 nM to 46 µM) and the NPC collection at 8-point dilutions (final concentrations range from 0.59 nM to 46 µM). Compounds tested in follow-up screens were assayed at 11-point dilutions. Cells were incubated for 48 hours, followed by addition of 3 µL of CellTiter-Glo (Promega). After a 15 min incubation at room temperature, samples were analyzed for luminescence intensity using a ViewLux High-throughput CCD imager equipped with clear filters.
Potency is read from the fitted curve at half-maximal effect.

**Q.** With `CC1C(=O)OC2C(O)C34C5CC(C(C)(C)C)C36C(OC(=O)C6O)OC4(C(=O)O5)C12O` (stereo not given) as the molecule, how does the Potency read?
**A.** The Potency was “inactive”.

**Q.** Which Potency does the source give for `CNC(=O)[C@H](CC1=CN=C2C=CCC=C12)NC(=O)[C@@H](CC(=O)NO)CC(C)C` here?
**A.** Its Potency is 1470 nM (active).

**Q.** With `C[C@H](c1ccc(F)cc1CCCC(=O)O)N(c1cc(F)ccc1F)S(=O)(=O)c1ccc(Cl)cc1` as the molecule, how does the Potency read?
**A.** Its Potency is “inactive”.

**Q.** Which Potency does the source give for `CC[C@]1(O)C[C@H]2CN(CCC3=c4ccccc4=N[C]3[C@@](C(=O)OC)(c3cc4c(cc3OC)N(C)[C@H]3[C@@](O)(C(N)=O)[C@H](O)[C@]5(CC)C=CCN6CC[C@]43[C@@H]65)C2)C1` here?
**A.** The Potency was 261 nM (active).

**Q.** Which Potency does the source give for `NC(N)=Nc1nc(CSCCC(N)=NS(N)(=O)=O)cs1` here?
**A.** Its Potency is “inactive”.

**Q.** Which Potency does the source give for `CC1(COc2ccc3c(c2)ncn3-c2ccc3cccc(N4CCC(N)CC4)c3n2)COC1` here?
**A.** The Potency was “inactive”.

**Q.** With `CC1CNc2c(cccc2S(=O)(=O)N[C@@H](CCCN=C(N)N)C(=O)N2CC[C@@H](C)C[C@@H]2C(=O)O)C1` (stereo not given in full) as the molecule, how does the Potency read?
**A.** Its Potency is “inactive”.

**Q.** For `COc1cc2ncnc(Nc3cc(Br)c(O)c(Br)c3)c2cc1OC`, which Potency is on record?
**A.** The Potency was “inactive”.

**Q.** With `COc1ccc2c(c1)c(C1=C(c3c[nH]c4ccccc34)C(=O)NC1=O)cn2CCCN(C)C` as the molecule, how does the Potency read?
**A.** The Potency was “inactive”.

**Q.** With `CCCCn1c(=O)n(Cc2ccccc2F)c(=O)c2[nH]c(Cc3ccc(NC(C)=O)cc3)nc21` as the molecule, how does the Potency read?
**A.** The Potency was “inactive”.

**Q.** For `Cc1ccc(C(=O)N(CCCN)[C@@H](c2oc3cc(Cl)ccc3c(=O)c2Cc2ccccc2)C(C)C)cc1`, which Potency is on record?
**A.** Its Potency is 23.3 nM (active).

**Q.** For `Cc1ccc(C(=O)N(CCCN)[C@@H](c2nc3cc(Cl)ccc3c(=O)n2Cc2ccccc2)C(C)C)cc1`, which Potency is on record?
**A.** Its Potency is 75.9 nM (active).

**Q.** Which Potency does the source give for `C[C@@]1(C(=O)Nc2ccc(F)nc2)CCCN1c1nc(Nc2cc(C3CC3)[nH]n2)c2cccn2n1` here?
**A.** Its Potency is 104 nM (active).

**Q.** With `CN1N=C(N)c2cn([C@@H]3O[C@H](COP(=O)(O)O)[C@@H](O)[C@@H]3O)c3ncnc1c23` as the molecule, how does the Potency read?
**A.** Its Potency is 827 nM (active).

**Q.** For `CCNC(=O)c1noc(-c2cc(C(C)C)c(O)cc2O)c1-c1ccc(CN2CCOCC2)cc1`, which Potency is on record?
**A.** The Potency was 147 nM (active).

**Q.** For `C[C@@]1(c2cc(-c3cncnc3)c(F)cc2F)CCSC(N)=N1`, which Potency is on record?
**A.** Its Potency is 9270 nM (active).

**Q.** For `C[C@@H]1O[C@@H](O[C@H]2CC[C@@]3(C)[C@H](CC[C@@H]4[C@H]3C[C@@H](O)[C@]3(C)[C@@H](C5=CC(=O)OC5)CC[C@]43O)C2)C[C@H](O)[C@@H]1O[C@H]1C[C@H](O)[C@H](O[C@H]2C[C@H](O)[C@@H](O)[C@@H](C)O2)[C@H](C)O1` (stereo in doubt), which Potency is on record?
**A.** Its Potency is 75.9 nM (active).

**Q.** For `OCCn1cc(-c2ccc3c(c2)CCC3=NO)c(-c2ccncc2)n1`, which Potency is on record?
**A.** The Potency was “inactive”.

**Q.** With `N#CC(=C1Nc2ccccc2S1)c1ccnc(OCc2ccc(CN3CCOCC3)cc2)n1` as the molecule, how does the Potency read?
**A.** Its Potency is “inactive”.

**Q.** Which Potency does the source give for `COc1cc([C@@H]2c3cc4c(cc3[C@@H](O[C@@H]3O[C@@H]5CO[C@@H](C)O[C@@H]5[C@H](O)[C@@H]3O)[C@H]3COC(=O)[C@H]23)OCO4)cc(OC)c1O` here?
**A.** The Potency was 5850 nM (active).

**Q.** Which Potency does the source give for `COC(=O)[C@H](c1ccccc1Cl)N1CCc2sccc2C1` here?
**A.** The Potency was “inactive”.

**Q.** Which Potency does the source give for `C=C1[C@H](n2cnc3c(=O)[nH]c(N)nc32)C[C@H](O)[C@H]1CO` here?
**A.** The Potency was “inactive”.

**Q.** For `CC(C)n1c(C=C[C@H](O)C[C@H](O)CC(=O)O)c(-c2ccc(F)cc2)c2ccccc21`, which Potency is on record?
**A.** The Potency was 3290 nM (active).

**Q.** With `COC(=O)Nc1ccc(-c2nc(N3CCOCC3)c3cnn(C4CCN(C(=O)OC)CC4)c3n2)cc1` as the molecule, how does the Potency read?
**A.** Its Potency is 1310 nM (active).

**Q.** For `C=CC(=O)Nc1cccc(Sc2nc(Nc3ccc(N4CCN(C)CC4)cc3)ncc2Cl)c1`, which Potency is on record?
**A.** Its Potency is 18500 nM (active).

**Q.** With `CCCC1OC2C[C@@H]3[C@H]4CCC5=CC(=O)C=C[C@]5(C)[C@H]4C(O)C[C@]3(C)[C@]2(C(=O)CO)O1` (stereo not given in full) as the molecule, how does the Potency read?
**A.** The Potency was “inactive”.

**Q.** For `CSc1cccc(Nc2ncc3cc(-c4c(Cl)cccc4Cl)c(=O)n(C)c3n2)c1`, which Potency is on record?
**A.** The Potency was 1850 nM (active).

**Q.** For `Cc1c(C(=O)Nc2ccc(N3C[C@@H](C)O[C@@H](C)C3)nc2)cccc1-c1ccc(OC(F)(F)F)cc1`, which Potency is on record?
**A.** The Potency was 10400 nM (active).

**Q.** Which Potency does the source give for `CC(C)CN(C[C@@H](O)[C@H](Cc1ccccc1)NC(=O)O[C@H]1CO[C@H]2OCC[C@H]21)S(=O)(=O)c1ccc(N)cc1` here?
**A.** The Potency was “inactive”.

**Q.** With `CN(C)CCN(C)C(=O)c1ccc(NC(=O)Nc2ccc(-c3nc(N4CCOCC4)c4ccn(CC(F)(F)F)c4n3)cc2)cc1` as the molecule, how does the Potency read?
**A.** Its Potency is 329 nM (active).

**Q.** Which Potency does the source give for `O=C1Nc2ccc(I)cc2C1=Cc1cc(Br)c(O)c(Br)c1` here?
**A.** Its Potency is “inactive”.

**Q.** With `C[C@@H]1[C@H](O)[C@@H](C)C=CC=CC=CC=CC=CC=CC=C[C@H](O[C@@H]2O[C@H](C)[C@H](O)[C@H](N)[C@@H]2O)C[C@@H]2O[C@](O)(C[C@@H](O)C[C@@H](O)[C@H](O)CC[C@@H](O)C[C@@H](O)CC(=O)O[C@H]1C)C[C@H](O)[C@@H]2C(=O)O` as the molecule, how does the Potency read?
**A.** The Potency was “inactive”.

**Q.** For `CCC(C)SSc1ncc[nH]1` (stereo not given), which Potency is on record?
**A.** The Potency was 20800 nM (active).

**Q.** For `COc1ccc(-c2ccc3ncc4c(c3c2)n(-c2ccc(N3CCNCC3)c(C(F)(F)F)c2)c(=O)n4C)cn1`, which Potency is on record?
**A.** Its Potency is 32.9 nM (active).

**Q.** For `FC(F)(F)c1ccc(C=Cc2nc(COc3ccc(CCCCn4ccnn4)cc3)co2)cc1`, which Potency is on record?
**A.** Its Potency is 261 nM (active).

**Q.** With `CC(C)CN(C[C@H](O)[C@H](Cc1ccccc1)NC(=O)O[C@H]1CCOC1)S(=O)(=O)c1ccc(N)cc1` as the molecule, how does the Potency read?
**A.** Its Potency is 8270 nM (active).

**Q.** With `CC1(C)OC2CC3C4CC(F)C5=CC(=O)C=CC5(C)C4C(O)CC3(C)[C@]2(C(=O)CO)O1` (stereo not given in full) as the molecule, how does the Potency read?
**A.** The Potency was “inactive”.

**Q.** With `Nc1ccn([C@@H]2O[C@H](CO)[C@@H](O)[C@H]2O)c(=O)n1` as the molecule, how does the Potency read?
**A.** The Potency was “inactive”.

**Q.** Which Potency does the source give for `CCC(=O)OCC(=O)[C@@]1(OC(=O)CC)[C@@H](C)C[C@@H]2[C@H]3CCC4=CC(=O)C=C[C@]4(C)[C@@]3(F)[C@@H](O)C[C@@]21C` here?
**A.** Its Potency is “inactive”.

**Q.** Which Potency does the source give for `CON(C)C(=O)N1N=C(c2cc(F)ccc2F)S[C@]1(CCCN)c1ccccc1` here?
**A.** The Potency was 20.8 nM (active).
